Assay results taken from PubChem BioAssay (NCI).
About 79,000 compounds went through this panel and 15% of them were active in at least one assay; those are over-represented in the sample as a whole. Unmarked numbers belong to inactive results. Active and inactive are the calls of the source. Rule as the data show it: active = growth inhibition above about 70%; inactive = the rest.

How the values were obtained:
[1] = NCI Yeast Anticancer Drug Screen. Data for the rad50 strain (AID 155);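 also: 0% = growth of vehicle-only cultures of the same strain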; conditions: S. cerevisiae rad50 strain growth inhibition, stronger effect = higher value
Method in brief: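 Readout: growth inhibition relative to vehicle-treated cultures. Compound exposure was carried out in a genetically defined yeast strain deficient in DNA damage repair.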

[2] = NCI Yeast Anticancer Drug Screen. Data for the mec2-1 strain (AID 157); conditions: S. cerevisiae mec2-1 strain, stronger effect = higher value
Method in brief: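 Each compound was tested on mec2-1 yeast, a strain altered in DNA damage repair or cell cycle control. Growth inhibition is reported relative to vehicle.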

[3] = NCI Yeast Anticancer Drug Screen. Data for the sgs1 mgt1 strain (AID 161);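 also: 0% = growth of cultures given vehicle only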; conditions: S. cerevisiae sgs1 mgt1 strain, stronger effect = higher value
Method in brief: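 Read-out: growth inhibition vs vehicle controls. Cells: mutant yeast strain deficient in DNA damage repair.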

[4] = NCI Yeast Anticancer Drug Screen. Data for the cln2 rad14 strain (AID 165);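 also: 0% = growth equal to vehicle treated cultures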; conditions: S. cerevisiae cln2 rad14 strain, stronger effect = higher value
Method in brief: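 Test compounds were added to cln2 rad14 yeast cultures; inhibition of growth was then determined by comparison with vehicle treatment.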

[5] = NCI Yeast Anticancer Drug Screen. Data for the bub3 strain (AID 167); conditions: S. cerevisiae bub3 mutant strain, stronger effect = higher value
Method in brief: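 Readout: yeast growth inhibition, expressed relative to vehicle-only wells. The test organism is a mutant strain from a panel with lesions in DNA repair or checkpoint genes.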

[6] = NCI Yeast Anticancer Drug Screen. Data for the mlh1 rad18 strain (AID 175); conditions: S. cerevisiae mlh1 rad18 strain growth inhibition, stronger effect = higher value
Method in brief: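 Inhibition values reflect reduced growth of mutant yeast versus vehicle-treated controls following compound exposure; the mutations affect DNA damage repair.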

[7] = at 5.0 µM (retest, dose inferred, filed as 0.5)
[8] = at 50.0 µM (retest, dose inferred, filed as 5.0)

| SMILES | growth inhibition [1, 7] | growth inhibition [1, 8] | growth inhibition ([1]; at 50.0 µM) | growth inhibition [2, 7] | growth inhibition [2, 8] | growth inhibition ([2]; at 50.0 µM) | growth inhibition [3, 7] | growth inhibition [3, 8] | growth inhibition ([3]; at 50.0 µM) | growth inhibition [4, 7] | growth inhibition [4, 8] | growth inhibition ([4]; at 50.0 µM) | growth inhibition [5, 7] | growth inhibition [5, 8] | growth inhibition ([5]; at 50.0 µM) | growth inhibition [6, 7] | growth inhibition [6, 8] | growth inhibition ([6]; at 50.0 µM) |
| --- | --- | --- | --- | --- | --- | --- | --- | --- | --- | --- | --- | --- | --- | --- | --- | --- | --- | --- |
| CC(=O)CCCOC(C)=O | 63% | 78% (active) | 14.7% | 22% | 40% | -5.8% | 77% (active) | 78% (active) | 7.85% | 10% | 22% | 24.6% | 62% | 86% (active) | -0.55% | 45% | 75% (active) | 31.6% |
| O=[N+]([O-])C1CCC(C2=CSC3CCCCC3N2)CC1 (stereo not drawn) | 12% | 7% | 34.6% | -16% | 44% | 57.5% | -9% | 23% | 38.8% | 23% | 31% | 11.4% | 0% | 52% | 67.8% | -1% | 60% | 18% |
| CCCCCCCCCCCCCC(N)c1ccc(C)cc1 (stereo not drawn) | 60% | 97% (active) | 99% (active) | 0% | 98% (active) | 99.2% (active) | 99% (active) | 98% (active) | 99.5% (active) | 3% | 97% (active) | 97.7% (active) | 13% | 97% (active) | 98.5% (active) | 33% | 97% (active) | 98.3% (active) |
| CCCCCCCCCCCC(=O)NN | 14% | 82% (active) | 97.4% (active) | 12% | 43% | 97.6% (active) | 6% | 68% | 98% (active) | -3% | 65% | 97% (active) | 22% | 52% | 95.3% (active) | 8% | 82% (active) | 97.8% (active) |
| O=NN(CCCl)C(=O)Nc1cc(Cl)ccc1O | -8% | 57% | 86.2% (active) | -8% | 30% | 36.1% | -5% | 46% | 72.5% (active) | -3% | 13% | 8.45% | -21% | -16% | 37.1% | 5% | 81% (active) | 90.1% (active) |
| Cc1cc(Nc2ccc(N=Nc3ccc(O)c4ncccc34)cc2)nc(C)n1 | 1% | 31% | 71.1% (active) | -4% | 21% | 52.5% | -2% | 35% | 47.9% | -41% | 6% | 23% | 5% | 4% | 60.9% | 0% | 37% | 75.5% (active) |
| O=C(Nc1cccc(C(F)(F)F)c1)c1cc(Br)cc(Br)c1O | 38% | 87% (active) | 83.2% (active) | 37% | 80% (active) | 62.6% | 44% | 85% (active) | 77% (active) | 45% | 75% (active) | 67.5% | 44% | 83% (active) | 69.3% | 52% | 95% (active) | 64.1% |
| N=Nc1c(OC(=O)Nc2ccccc2)[nH]c2ccccc12 | -3% | 67% | 8.65% | 20% | 63% | -6.3% | -1% | 69% | 13.8% | 9% | 40% | 63.9% | 1% | 84% (active) | 31.9% | -3% | 85% (active) | 71.5% (active) |
| O=C(O)CSc1ccc(N=C=S)cc1 | -5% | 96% (active) | -8.1% | 3% | 91% (active) | 8.15% | 9% | 93% (active) | -2.75% | -9% | 69% | 4.8% | -27% | 95% (active) | 0.55% | 37% | 98% (active) | -2.35% |
| O=C(/C=C\c1ccc([N+](=O)[O-])o1)/C=C/c1ccc([N+](=O)[O-])o1 | 36% | 96% (active) | 96.8% (active) | 33% | 98% (active) | 97.1% (active) | 52% | 98% (active) | 95% (active) | 28% | 97% (active) | 92.7% (active) | 38% | 97% (active) | 94.9% (active) | 91% (active) | 96% (active) | 98.2% (active) |
| O=C(CCC(NC(=O)OCc1ccccc1)C(=O)OCc1ccccc1)NC(CSCc1ccccc1)C(=O)NCC(=O)Oc1c(Cl)c(Cl)c(Cl)c(Cl)c1Cl (stereo not drawn) | 8% | 51% | 31% | 9% | 32% | 28.8% | 7% | 35% | 64.2% | -7% | 48% | 45% | 3% | 59% | 18.8% | 8% | 54% | 60.7% |
| O=[N+]([O-])c1cnc(Sc2cncc[n+]2[O-])s1 | 99% (active) | 99% (active) | 99.5% (active) | 100% (active) | 100% (active) | 99.4% (active) | 99% (active) | 100% (active) | 99.3% (active) | 98% (active) | 99% (active) | 99.3% (active) | 99% (active) | 99% (active) | 99.5% (active) | 99% (active) | 99% (active) | 99.5% (active) |
| O=C1C(=O)c2ccccc2C(O)=C1Sc1ccccc1 | 23% | 92% (active) | 95.2% (active) | 20% | 89% (active) | 92.4% (active) | 44% | 95% (active) | 95% (active) | 41% | 88% (active) | 79.3% (active) | 15% | 94% (active) | 93.7% (active) | 34% | 93% (active) | 95.5% (active) |
| Oc1ccc2ccccc2c1CNc1ccc2ccccc2c1 | 8% | 57% | 95.9% (active) | 10% | 15% | 98.7% (active) | 11% | 69% | 98.8% (active) | -1% | 18% | 97.8% (active) | 0% | 60% | 95.4% (active) | 12% | 67% | 98.5% (active) |
| CC(=O)Sc1ccc(Br)cc1 | 0% | 73% (active) | 45.3% | 3% | 52% | 36.9% | 3% | 60% | 34.9% | -1% | 40% | -2.05% | 1% | 68% | 60.3% | -2% | 76% (active) | 71.2% (active) |
| CNC(=S)/N=c1/sc([N+](=O)[O-])c(C)n1C | -26% | -4% | 65.5% | -6% | 0% | 12.5% | -7% | 7% | 67.7% | -33% | -14% | -1.95% | -4% | 5% | 44.9% | -20% | -12% | 54.8% |
| CN(C)CCC[Si]1(C)c2ccccc2CCc2ccccc21 | -6% | 16% | 82.8% (active) | -5% | 15% | 40% | -5% | 17% | 57.4% | -2% | -5% | 19.9% | -8% | 6% | 71.3% (active) | -3% | 26% | 78.8% (active) |
| N#CC(C#N)=C1C(Br)=CCc2ccccc21 | 100% (active) | 99% (active) | 99.2% (active) | 100% (active) | 100% (active) | 99.3% (active) | 100% (active) | 99% (active) | 99.2% (active) | 100% (active) | 99% (active) | 97.5% (active) | 100% (active) | 99% (active) | 99.2% (active) | 100% (active) | 99% (active) | 99.2% (active) |
| COC(=O)CCCCCCCCCCC(=O)O | -3% | -4% | 2.45% | -1% | -2% | -11.6% | -2% | 4% | -9.55% | -9% | -4% | -4.75% | -4% | -9% | 38.6% | -2% | 2% | -6.6% |
| O=CNC(CCCC(=O)O)Cc1cc2ccccc2c2ccccc12 (stereo not drawn) | 5% | 17% | 94.5% (active) | 13% | 31% | 95% (active) | 5% | 11% | 95.6% (active) | 7% | 22% | 93.7% (active) | -8% | -4% | 94.8% (active) | -3% | 9% | 94.5% (active) |
| O=c1[nH]c2cc(Cl)ccc2nc1/C=C(\O)c1ccccn1 | 20% | 79% (active) | 60% | 7% | 49% | 37.8% | 8% | 71% (active) | 74.8% (active) | 8% | 64% | 34.1% | 21% | 27% | 44.5% | -1% | 82% (active) | 88% (active) |
| CN(Cc1cc(Cl)cc(Cl)c1O)Cc1c(O)ccc2ccccc12 | 31% | 100% (active) | 98.5% (active) | 14% | 100% (active) | 98.3% (active) | 10% | 99% (active) | 98.7% (active) | -34% | 99% (active) | 98.1% (active) | -11% | 100% (active) | 98.6% (active) | 12% | 99% (active) | 98.5% (active) |
| CC(C)C(O)C(C)C | 5% | 1% | 83% (active) | 0% | -3% | -2.45% | -1% | 0% | 4.95% | 4% | -1% | 17.1% | 1% | -7% | 13.7% | 4% | 2% | 49.5% |
| CCOC(=O)C1SC(=S)N(C)C1=O (stereo not drawn) | 3% | 99% (active) | 99.2% (active) | -2% | 99% (active) | 99.5% (active) | 8% | 99% (active) | 99% (active) | -7% | 99% (active) | 99.1% (active) | -3% | 98% (active) | 99.4% (active) | 19% | 98% (active) | 99.4% (active) |
| Cc1cc(Cl)cc2c1OCN(C)C2 | 0% | 93% (active) | 99% (active) | 1% | 96% (active) | 99.2% (active) | 1% | 97% (active) | 98.8% (active) | -6% | 96% (active) | 99.3% (active) | -5% | 94% (active) | 99% (active) | 0% | 94% (active) | 99.5% (active) |
| c1ccc2cc3nc4ccccc4nc3cc2c1 | 44% | 82% (active) | 87.9% (active) | 21% | 38% | 51.4% | 13% | 22% | 20.9% | 15% | 38% | 70.1% (active) | 42% | 57% | 68.3% | 25% | 58% | 73% (active) |
